Test results from PubChem BioAssay (EPA / NIEHS).
Records with an inconclusive call do not appear. Active and inactive are the calls of the source. How the source made its calls: active means hit-call score of the fitted dose curve at least 0.9, where 1 is the maximum; inconclusive means response in the unintended direction; inactive means score below 0.9.

What was measured:
[1] = biological target: human Protein Tyrosine Phosphatase Non-receptor Type 1 (PTPN1), PTPN1 (gene 5770) (UniProt P18031); assay: NVS_ENZ_hPTPN1: NovaScreen (NVS) Enzymatic Assay for human Protein Tyrosine Phosphatase Non-receptor Type 1 (PTPN1) (AID 2283201)
Summary of the method: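 Cell-free fluorogenic-substrate activity assay on recombinant enzyme, read 1.33 h after dosing by fluorescence and electrophoretic mobility shift; loss of signal vs DMSO baseline. Primary screen in duplicate at 25 uM, hits then run in concentration-response up to 50 uM.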

[2] = biological target: human Phosphatase and Tensin Homolog (PTEN), PTEN (gene 5728) (UniProt P60484); assay: NVS_ENZ_hPTEN: NovaScreen (NVS) Enzymatic Assay for human Phosphatase and Tensin Homolog (PTEN) (AID 2283203)
Summary of the method: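 Cell-free recombinant human PTEN with fluorescent substrate; product separated by electrophoretic mobility shift and read by fluorescence 1 h after dosing. Primary screen in duplicate at 25 uM, actives followed in concentration series versus DMSO.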

[3] = biological target: Tyrosine-protein phosphatase non-receptor type 12 (Homo sapiens) (UniProt Q05209); assay: NVS_ENZ_hPTPN12: NovaScreen (NVS) Enzymatic Assay for human Protein Tyrosine Phosphatase Non-receptor Type 12 (PTPN12) (AID 2283204)
Summary of the method: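 Single-concentration duplicates (25 uM) preceded singleton concentration-response up to 50 uM for chemicals passing threshold. Cell-free recombinant PTPN12 activity was read 1.33 h after dosing via fluorescence after mobility-shift separation; loss of signal versus DMSO.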

[4] = biological target: human Protein Phosphatase, Mg2+/Mn2+ Dependent 1A (PPM1A), PPM1A (gene 5494) (UniProt P35813); assay: NVS_ENZ_hPPM1A: NovaScreen (NVS) Enzymatic Assay for human Protein Phosphatase, Mg2+/Mn2+ Dependent 1A (PPM1A) (AID 2283198)
Experimental: (§1) NVS_ENZ_hPPM1A is a biochemical, single-readout assay that uses extracted gene-proteins in a cell-free assay. Measurements were taken 1 hour after chemical dosing in a 384-well plate.NVS_ENZ_hPPM1A is one of one assay component(s) measured or calculated from the NVS_ENZ_hPPM1A assay. It is designed to make measurements of enzyme activity, a form of enzyme reporter, as detected with fluorescence intensity signals by Fluorescence and electrophoretic mobility shift technology.Data from the assay component NVS_ENZ_hPPM1A was analyzed into 1 assay endpoint. This assay endpoint, NVS_ENZ_hPPM1A, was analyzed in the positive analysis fitting direction relative to DMSO as the negative control and baseline of activity. Using a type of enzyme reporter, loss-of-signal activity can be used to understand changes in the enzymatic activity as they relate to the gene PPM1A. Furthermore, this assay endpoint can be referred to as a primary readout, because this assay has produced multiple assay endpoints where this one serves a enzymatic activity function. To generalize the intended target to other relatable targets, this assay endpoint is annotated to the phosphatase intended target family, where the subfamily is serine/threonine phosphatase.
Binding assays used specific radioligands (tritiated, iodinated) with non-radioactive competitive displacement ligands in agonist or antagonist protocols (as indicated) and various reference compounds and inhibitors to titrate specific binding to receptors and transporters. Most enzyme assays (CYPs, kinases, phosphatases, proteases, HDACs) used recombinant protein and specific substrates (fluorescence mostly, some colorimetric and radioactive) and inhibitors, followed by a biochemical separation of substrate and product. All assays for the biochemical HTS were initially run in duplicate at a single concentration (10 uM for CYP450 assays and 25 uM for all others). Assay-chemical combinations meeting a pre-defined threshold (e.g., 30% inhibition and other criteria defined below) were then run in singleton concentration-response format with maximum concentration of 20 uM for CYPs and 50 uM for all others. Each assay was run with positive and negative controls, and concurrent controls on every plate. The follow-up (secondary) screen tested active chemical-pairs in concentration series, as well as a few additional assays not tested in the primary screen, some selected negative inactives, and several cases re-run in the concentration series for confirmatory purposes.

[5] = biological target: Serine/threonine-protein phosphatase PP1-alpha catalytic subunit (Homo sapiens) (UniProt P62136); assay: NVS_ENZ_hPPP1CA: NovaScreen (NVS) Enzymatic Assay for human Protein Phosphatase 1 Aatalytic subunit Alpha (PPP1CA) (AID 2283200)
Summary of the method: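 Recombinant enzyme activity read by fluorescence with electrophoretic mobility shift separating substrate from product, 1.33 h after dosing; loss of signal vs DMSO baseline. Primary screen in duplicate at 25 uM; actives retested in concentration-response up to 50 uM.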

[6] = biological target: human Phosphoinositide 3-kinase alpha (PI3Ka), PIK3CA (gene 5290) (UniProt P42336); assay: NVS_ENZ_hPI3Ka: NovaScreen (NVS) Enzymatic Assay for human Phosphoinositide 3-kinase alpha (PI3Ka) (AID 2283196)
Summary of the method: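 Fluorescence/mobility-shift readout of substrate conversion by recombinant enzyme, 1 h post-dosing. Primary screen in duplicate at 25 uM; actives (e.g. ≥30% inhibition) retested in singleton concentration-response, top concentration 50 uM.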

[7] = biological target: Tyrosine-protein phosphatase non-receptor type 11 (Homo sapiens) (UniProt Q06124); assay: NVS_ENZ_hPTPN11: NovaScreen (NVS) Enzymatic Assay for human Protein Tyrosine Phosphatase Non-receptor Type 11 (PTPN11) (AID 2283202)
Experimental: NVS_ENZ_hPTPN11 is a biochemical, single-readout assay that uses extracted gene-proteins in a cell-free assay. Measurements were taken 0.5 hour after chemical dosing in a 384-well plate.NVS_ENZ_hPTPN11 is one of one assay component(s) measured or calculated from the NVS_ENZ_hPTPN11 assay. It is designed to make measurements of enzyme activity, a form of enzyme reporter, as detected with fluorescence intensity signals by Fluorescence and electrophoretic mobility shift technology.Data from the assay component NVS_ENZ_hPTPN11 was analyzed into 1 assay endpoint. This assay endpoint, NVS_ENZ_hPTPN11, was analyzed in the positive analysis fitting direction relative to DMSO as the negative control and baseline of activity. Using a type of enzyme reporter, loss-of-signal activity can be used to understand changes in the enzymatic activity as they relate to the gene PTPN11. Furthermore, this assay endpoint can be referred to as a primary readout, because this assay has produced multiple assay endpoints where this one serves a enzymatic activity function. To generalize the intended target to other relatable targets, this assay endpoint is annotated to the phosphatase intended target family, where the subfamily is non-receptor tyrosine phosphatase.
Binding assays used specific radioligands (tritiated, iodinated) with non-radioactive competitive displacement ligands in agonist or antagonist protocols (as indicated) and various reference compounds and inhibitors to titrate specific binding to receptors and transporters. Most enzyme assays (CYPs, kinases, phosphatases, proteases, HDACs) used recombinant protein and specific substrates (fluorescence mostly, some colorimetric and radioactive) and inhibitors, followed by a biochemical separation of substrate and product. All assays for the biochemical HTS were initially run in duplicate at a single concentration (10 uM for CYP450 assays and 25 uM for all others). […]

[8] = biological target: Tyrosine-protein phosphatase non-receptor type 13 (Homo sapiens) (UniProt Q12923); assay: NVS_ENZ_hPTPN13: NovaScreen (NVS) Enzymatic Assay for human Protein Tyrosine Phosphatase Non-receptor Type 13 (PTPN13) (AID 2283205)
Summary of the method: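 Cell-free assay of recombinant human PTPN13 with a fluorescent substrate, product separated by electrophoretic mobility shift and read 0.5 h after dosing. Primary screen at 25 uM in duplicate, then concentration-response up to 50 uM. Loss of signal fitted against DMSO.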

[9] = biological target: Tyrosine-protein phosphatase non-receptor type 14 (Homo sapiens) (UniProt Q15678); assay: NVS_ENZ_hPTPN14: NovaScreen (NVS) Enzymatic Assay for human Protein Tyrosine Phosphatase Non-receptor Type 14 (PTPN14) (AID 2283206)
Summary of the method: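 Cell-free recombinant human PTPN14 with fluorescent substrate, read 0.5 h after dosing by fluorescence and electrophoretic mobility shift separating substrate from product. Primary screen at 25 uM in duplicate; hits run to 50 uM maximum; loss of signal versus DMSO.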

PPP2CA (gene 5515) = PPP2CA (gene 5515) (UniProt P67775); assay: NVS_ENZ_hPPP2CA: NovaScreen (NVS) Enzymatic Assay for human Protein Phosphatase 2 Aatalytic subunit Alpha (PPP2CA) (AID 2283199)
Experimental: as §1, with “NVS_ENZ_hPPP2CA” for “NVS_ENZ_hPPM1A”, “1.33 hours” for “1 hour”, “plate.NVS_ENZ_hPPP2CA” for “plate.NVS_ENZ_hPPM1A”, “NVS_ENZ_hPPP2CA,” for “NVS_ENZ_hPPM1A,”, “PPP2CA.” for “PPM1A.”, “phosphatase. […]” for “phosphatase.”

Sequence of human Protein Phosphatase, Mg2+/Mn2+ Dependent 1A (PPM1A), PPM1A (gene 5494) (P35813 whole entry, looked up): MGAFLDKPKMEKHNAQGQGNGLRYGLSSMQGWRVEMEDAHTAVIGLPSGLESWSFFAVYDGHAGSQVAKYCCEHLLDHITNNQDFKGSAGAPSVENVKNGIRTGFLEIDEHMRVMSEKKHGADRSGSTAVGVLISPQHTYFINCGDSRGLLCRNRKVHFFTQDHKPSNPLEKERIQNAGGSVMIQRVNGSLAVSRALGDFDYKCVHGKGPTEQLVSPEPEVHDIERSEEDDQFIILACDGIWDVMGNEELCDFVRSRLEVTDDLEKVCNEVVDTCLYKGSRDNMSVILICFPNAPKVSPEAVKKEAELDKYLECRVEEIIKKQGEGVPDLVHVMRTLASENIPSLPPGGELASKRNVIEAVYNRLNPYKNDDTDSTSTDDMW
Sequence of human Protein Tyrosine Phosphatase Non-receptor Type 1 (PTPN1), PTPN1 (gene 5770) (P18031 whole entry, looked up): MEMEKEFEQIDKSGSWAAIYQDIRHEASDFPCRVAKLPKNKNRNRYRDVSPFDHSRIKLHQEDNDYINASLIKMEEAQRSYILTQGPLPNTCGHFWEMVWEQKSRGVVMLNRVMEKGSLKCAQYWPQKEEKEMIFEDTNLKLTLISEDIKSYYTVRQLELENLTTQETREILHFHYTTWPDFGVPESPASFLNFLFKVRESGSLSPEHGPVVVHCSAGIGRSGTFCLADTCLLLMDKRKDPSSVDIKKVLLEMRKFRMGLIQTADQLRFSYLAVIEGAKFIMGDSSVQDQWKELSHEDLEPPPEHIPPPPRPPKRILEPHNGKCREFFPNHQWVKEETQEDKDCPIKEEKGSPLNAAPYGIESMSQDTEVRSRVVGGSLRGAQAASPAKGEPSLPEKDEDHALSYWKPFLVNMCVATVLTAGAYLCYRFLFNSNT
Sequence of Tyrosine-protein phosphatase non-receptor type 11 (Homo sapiens) (Q06124 whole entry, looked up): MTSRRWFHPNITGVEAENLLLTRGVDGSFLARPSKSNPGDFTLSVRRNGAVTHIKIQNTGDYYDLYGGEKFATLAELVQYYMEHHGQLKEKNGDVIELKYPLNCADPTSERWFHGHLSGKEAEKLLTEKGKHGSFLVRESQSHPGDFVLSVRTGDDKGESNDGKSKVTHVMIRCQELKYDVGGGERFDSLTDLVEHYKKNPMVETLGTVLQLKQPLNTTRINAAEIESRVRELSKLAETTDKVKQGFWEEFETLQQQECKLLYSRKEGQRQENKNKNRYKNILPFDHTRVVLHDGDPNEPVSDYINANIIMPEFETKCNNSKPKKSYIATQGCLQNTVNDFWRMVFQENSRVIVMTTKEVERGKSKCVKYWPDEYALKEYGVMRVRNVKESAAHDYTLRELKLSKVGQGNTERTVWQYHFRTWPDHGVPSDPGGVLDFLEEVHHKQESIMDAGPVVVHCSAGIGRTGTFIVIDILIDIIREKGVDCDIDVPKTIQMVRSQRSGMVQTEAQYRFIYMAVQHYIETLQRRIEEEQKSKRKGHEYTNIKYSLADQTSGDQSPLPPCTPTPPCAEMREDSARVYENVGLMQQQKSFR
Sequence of human Phosphatase and Tensin Homolog (PTEN), PTEN (gene 5728) (P60484 whole entry, looked up): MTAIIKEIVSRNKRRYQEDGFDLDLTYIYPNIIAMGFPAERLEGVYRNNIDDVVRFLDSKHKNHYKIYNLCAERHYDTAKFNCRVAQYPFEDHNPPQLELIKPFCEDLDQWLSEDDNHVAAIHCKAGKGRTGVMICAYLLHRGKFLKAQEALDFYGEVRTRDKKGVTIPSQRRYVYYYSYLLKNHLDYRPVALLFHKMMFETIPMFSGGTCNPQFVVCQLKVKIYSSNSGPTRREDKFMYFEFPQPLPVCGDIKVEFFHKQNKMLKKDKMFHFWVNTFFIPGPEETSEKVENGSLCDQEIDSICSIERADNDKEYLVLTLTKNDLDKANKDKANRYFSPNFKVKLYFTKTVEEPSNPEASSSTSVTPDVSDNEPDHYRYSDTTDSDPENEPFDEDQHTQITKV
Sequence of Serine/threonine-protein phosphatase PP1-alpha catalytic subunit (Homo sapiens) (P62136 whole entry, looked up): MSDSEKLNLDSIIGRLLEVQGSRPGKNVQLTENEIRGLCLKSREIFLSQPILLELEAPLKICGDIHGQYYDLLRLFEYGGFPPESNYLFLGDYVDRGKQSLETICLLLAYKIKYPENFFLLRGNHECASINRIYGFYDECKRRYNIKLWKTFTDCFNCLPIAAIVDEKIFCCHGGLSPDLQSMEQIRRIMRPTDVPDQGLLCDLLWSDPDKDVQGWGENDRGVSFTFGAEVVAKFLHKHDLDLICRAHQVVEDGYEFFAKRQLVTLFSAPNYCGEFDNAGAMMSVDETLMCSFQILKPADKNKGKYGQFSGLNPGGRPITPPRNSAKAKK
Sequence of Tyrosine-protein phosphatase non-receptor type 13 (Homo sapiens) (Q12923 whole entry, looked up): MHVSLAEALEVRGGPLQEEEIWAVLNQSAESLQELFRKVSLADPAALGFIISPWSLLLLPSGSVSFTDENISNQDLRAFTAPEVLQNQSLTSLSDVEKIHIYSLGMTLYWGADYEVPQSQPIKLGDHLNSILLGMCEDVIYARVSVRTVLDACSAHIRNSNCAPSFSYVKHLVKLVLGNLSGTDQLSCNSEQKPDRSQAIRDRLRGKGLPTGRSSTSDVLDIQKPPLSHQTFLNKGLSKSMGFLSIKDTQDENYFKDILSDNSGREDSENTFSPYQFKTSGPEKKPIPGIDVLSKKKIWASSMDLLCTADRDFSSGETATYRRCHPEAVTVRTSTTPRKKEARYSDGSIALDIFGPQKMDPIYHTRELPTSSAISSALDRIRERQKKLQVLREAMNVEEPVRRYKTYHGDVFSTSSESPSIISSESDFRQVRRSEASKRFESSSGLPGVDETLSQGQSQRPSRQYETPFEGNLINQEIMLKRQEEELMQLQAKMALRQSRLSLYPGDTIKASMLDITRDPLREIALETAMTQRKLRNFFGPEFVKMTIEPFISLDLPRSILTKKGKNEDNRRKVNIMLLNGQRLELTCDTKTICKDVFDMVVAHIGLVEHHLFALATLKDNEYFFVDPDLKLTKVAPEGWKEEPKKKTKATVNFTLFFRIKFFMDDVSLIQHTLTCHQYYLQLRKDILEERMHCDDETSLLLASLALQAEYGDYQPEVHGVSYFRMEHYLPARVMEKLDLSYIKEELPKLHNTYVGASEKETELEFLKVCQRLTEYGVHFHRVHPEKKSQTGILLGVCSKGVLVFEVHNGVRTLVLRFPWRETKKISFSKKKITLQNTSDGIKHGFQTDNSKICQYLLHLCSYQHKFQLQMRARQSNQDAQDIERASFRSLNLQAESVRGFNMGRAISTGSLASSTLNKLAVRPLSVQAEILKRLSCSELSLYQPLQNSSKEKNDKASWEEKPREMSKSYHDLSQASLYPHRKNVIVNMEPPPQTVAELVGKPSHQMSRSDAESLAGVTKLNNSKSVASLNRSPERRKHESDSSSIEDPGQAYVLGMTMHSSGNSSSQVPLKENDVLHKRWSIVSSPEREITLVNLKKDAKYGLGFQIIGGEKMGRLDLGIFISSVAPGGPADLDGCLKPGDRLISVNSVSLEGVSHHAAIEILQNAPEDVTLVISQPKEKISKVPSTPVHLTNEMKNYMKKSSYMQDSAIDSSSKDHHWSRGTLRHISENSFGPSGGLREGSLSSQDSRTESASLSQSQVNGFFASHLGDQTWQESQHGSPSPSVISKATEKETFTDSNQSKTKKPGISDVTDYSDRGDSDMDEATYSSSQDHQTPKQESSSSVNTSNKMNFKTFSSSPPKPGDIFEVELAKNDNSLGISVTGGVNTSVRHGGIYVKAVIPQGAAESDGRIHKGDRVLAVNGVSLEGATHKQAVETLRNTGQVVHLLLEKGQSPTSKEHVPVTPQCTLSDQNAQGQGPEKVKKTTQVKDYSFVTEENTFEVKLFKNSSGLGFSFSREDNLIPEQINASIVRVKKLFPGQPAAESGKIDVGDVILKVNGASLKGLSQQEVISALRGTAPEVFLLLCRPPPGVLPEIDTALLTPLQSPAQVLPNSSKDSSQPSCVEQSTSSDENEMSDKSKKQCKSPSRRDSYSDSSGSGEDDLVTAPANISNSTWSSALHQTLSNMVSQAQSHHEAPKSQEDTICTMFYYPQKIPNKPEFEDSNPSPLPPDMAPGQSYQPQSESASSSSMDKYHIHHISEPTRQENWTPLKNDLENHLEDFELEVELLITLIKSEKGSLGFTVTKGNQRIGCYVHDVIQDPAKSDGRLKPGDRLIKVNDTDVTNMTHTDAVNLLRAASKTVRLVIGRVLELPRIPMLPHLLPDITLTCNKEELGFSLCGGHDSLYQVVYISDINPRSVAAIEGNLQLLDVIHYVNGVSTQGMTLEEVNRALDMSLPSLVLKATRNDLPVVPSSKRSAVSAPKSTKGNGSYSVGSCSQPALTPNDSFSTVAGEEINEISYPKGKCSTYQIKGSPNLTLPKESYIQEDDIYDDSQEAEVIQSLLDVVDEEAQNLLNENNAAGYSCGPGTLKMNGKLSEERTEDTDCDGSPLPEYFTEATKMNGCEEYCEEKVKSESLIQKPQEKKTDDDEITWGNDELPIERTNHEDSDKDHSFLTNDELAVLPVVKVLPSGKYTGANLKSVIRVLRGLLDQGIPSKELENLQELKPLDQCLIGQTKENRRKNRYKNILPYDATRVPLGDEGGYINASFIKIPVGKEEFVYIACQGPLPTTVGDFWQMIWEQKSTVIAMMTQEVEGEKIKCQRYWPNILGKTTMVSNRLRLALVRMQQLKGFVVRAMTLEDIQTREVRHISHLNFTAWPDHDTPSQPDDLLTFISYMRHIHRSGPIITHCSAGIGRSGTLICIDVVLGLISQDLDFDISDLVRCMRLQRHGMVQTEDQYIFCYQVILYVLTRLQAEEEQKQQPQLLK
Sequence of PPP2CA (gene 5515) (P67775 whole entry, looked up): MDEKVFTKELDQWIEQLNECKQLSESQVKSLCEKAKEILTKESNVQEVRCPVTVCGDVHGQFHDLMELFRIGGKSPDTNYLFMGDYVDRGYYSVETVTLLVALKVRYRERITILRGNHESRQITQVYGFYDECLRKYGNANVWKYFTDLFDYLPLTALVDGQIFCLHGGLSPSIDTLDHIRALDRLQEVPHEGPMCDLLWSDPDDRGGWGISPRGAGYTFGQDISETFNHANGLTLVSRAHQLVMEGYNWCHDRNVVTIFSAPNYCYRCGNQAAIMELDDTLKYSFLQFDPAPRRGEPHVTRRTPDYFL

## O=C(O)C(F)(F)C(F)(F)C(F)(F)C(F)(F)C(F)(F)C(F)(F)C(F)(F)C(F)(F)F
[1]
  outcome: inactive
[2]
  outcome: inactive
[3]
  outcome: inactive

## Clc1ccc(C(c2ccccc2Cl)C(Cl)(Cl)Cl)cc1 (stereo unspecified)
[4]
  outcome: inactive
[5]
  outcome: inactive

## O=C(O)C(F)(F)C(F)(F)C(F)(F)C(F)(F)C(F)(F)C(F)(F)C(F)(F)C(F)(F)C(F)(F)F
[5]
  AC50: 43.3 µM (active)

## NS(=O)(=O)C(F)(F)C(F)(F)C(F)(F)C(F)(F)C(F)(F)C(F)(F)C(F)(F)C(F)(F)F
[4]
  outcome: inactive

## C=CC(N)=O
[4]
  outcome: inactive

## CC1=C2C[C@H]3[C@@H](CC=C4C[C@@H](O)CC[C@@]43C)[C@@H]2CC[C@]12O[C@@H]1C[C@H](C)CN[C@H]1[C@H]2C
[6]
  outcome: inactive
[1]
  outcome: inactive
[7]
  outcome: inactive
[3]
  outcome: inactive
[8]
  AC50: 6.4 µM (active)
[9]
  outcome: inactive

## Cc1cc(-c2ccc(N)c(C)c2)ccc1N
PPP2CA (gene 5515)
  outcome: inactive
[5]
  outcome: inactive

## Cc1cc2c3c(c1)C(c1ccccc1)=N[C@@H](NC(=O)c1ccncc1)C(=O)N3CC2
[4]
  outcome: inactive

## ClC1=C(Cl)[C@]2(Cl)[C@@H]3[C@@H](Cl)[C@H]4O[C@H]4[C@@H]3C1(Cl)C2(Cl)Cl
[5]
  outcome: inactive

## O=S(=O)(O)C(F)(F)C(F)(F)C(F)(F)C(F)(F)C(F)(F)C(F)(F)F
[2]
  outcome: inactive

## Oc1ccc(C(c2ccc(O)cc2)(C(F)(F)F)C(F)(F)F)cc1
[1]
  outcome: inactive
[7]
  outcome: inactive

## Cc1cccc([N+](=O)[O-])c1
[5]
  outcome: inactive
[2]
  outcome: inactive

## O=C(O)C(F)(F)C(F)(F)C(F)(F)C(F)(F)C(F)(F)F
[1]
  outcome: inactive
[7]
  outcome: inactive
[2]
  outcome: inactive

## CCC(C)c1cc([N+](=O)[O-])cc([N+](=O)[O-])c1O (stereo unspecified)
[4]
  outcome: inactive

## CC(C)C(=O)OCC(C)(C)C(OC(=O)C(C)C)C(C)C (stereo unspecified)
[6]
  outcome: inactive
[5]
  outcome: inactive
[8]
  outcome: inactive

## CCOCCOC(C)=O
[1]
  outcome: inactive
